Among the data in PubChem BioAssay (NCI) are growth values, retold here.

About 83,000 compounds went through this panel and 20% of them were active in at least one assay; those are over-represented in the sample as a whole.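 Cell lines were cultured in 96-well plates, exposed to a single compound concentration, and assessed for percent growth 48 hours later.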 Unmarked numbers belong to inactive results. Calls of active or inactive are those of the source. Rule for the calls: active = growth percent below 10; inactive = the rest.

Among the test systems are SR leukemia; RPMI-8226 leukemia; OVCAR-8 ovarian; OVCAR-5 ovarian; OVCAR-4 ovarian; IGROV1 ovarian; HS 578T breast; NCI/ADR-RES ovarian; T-47D breast; BT-549 breast; MDA-MB-435 melanoma; SW-620 colon; MCF7 breast; HCT-116 colon; HCC-2998 colon; KM12 colon; SK-OV-3 ovarian; OVCAR-3 ovarian.
Common to all, as to assay: NCI-60 one-dose screen, 48 h (100 = growth as untreated, 0 = no growth, -100 = all killed)
What all share (settings): 10 µM unless noted

Turning to `C#C[C@]1(O)CC[C@H]2[C@@H]3CC=C4c5sc(Nc6cccc(Cl)n6)nc5CC[C@]4(C)[C@H]3CC[C@@]21C`, the growth with SR leukemia was 2.56% (active); in the experiment with RPMI-8226 leukemia, -23.2% (active); in the experiment on OVCAR-8 ovarian, 29.3%; in the experiment on OVCAR-5 ovarian it was 22.8%; in the experiment with OVCAR-4 ovarian, 47.8%; in the experiment on IGROV1 ovarian, 35.6%. Further, the growth in the experiment with HS 578T breast is -19.9% (active); in the experiment on NCI/ADR-RES ovarian, 23%; in the experiment on T-47D breast it was 25.8%; in the experiment with BT-549 breast it was 24.1%; in the experiment on MDA-MB-435 melanoma it was -65.8% (active); in the experiment with SW-620 colon, -61% (active). The growth with MCF7 breast was -70.4% (active); in the experiment with HCT-116 colon, 10.1%; in the experiment on HCC-2998 colon, 24.2%; in the experiment with KM12 colon, -10.8% (active).
With `IP(CCCCCCCCCCSc1n(Cc2ccc3ccccc3c2)c(-c2ccccc2)c(-c2ccccc2)[n+]1Cc1ccc2ccccc2c1)(c1ccccc1)(c1ccccc1)c1ccccc1`, the growth in the experiment with SR leukemia is -39.8% (active); in the experiment on RPMI-8226 leukemia, -38% (active); with OVCAR-8 ovarian, -50.3% (active); with OVCAR-5 ovarian, -76.1% (active); in the experiment on SK-OV-3 ovarian it was -63% (active); in the experiment on IGROV1 ovarian it was -66.5% (active). For the same compound, the growth is -86.4% (active) with OVCAR-3 ovarian; -30.4% (active) in the experiment on HS 578T breast; 29.6% with NCI/ADR-RES ovarian; -57.4% (active) in the experiment with T-47D breast; -71.4% (active) with BT-549 breast; -81.7% (active) in the experiment on MDA-MB-435 melanoma. Moreover, the growth was -77.8% (active) in the experiment with SW-620 colon; -54.2% (active) in the experiment on MCF7 breast; -60.9% (active) in the experiment with HCT-116 colon; -86.8% (active) in the experiment on HCC-2998 colon; -83.3% (active) with KM12 colon.
On to `CCOC(=O)c1ccc(N/C=C/C(=O)c2ccccc2)cc1`, for which the growth is 87.8% in the experiment on SR leukemia; 100% in the experiment with RPMI-8226 leukemia; 102% in the experiment on OVCAR-8 ovarian; 101% in the experiment with OVCAR-5 ovarian; 105% in the experiment with OVCAR-4 ovarian; 110% with IGROV1 ovarian. In addition, the growth with HS 578T breast is 113%; in the experiment on NCI/ADR-RES ovarian, 103%; with T-47D breast, 84.6%; in the experiment with BT-549 breast, 114%; in the experiment with MDA-MB-435 melanoma, 92.7%; in the experiment on SW-620 colon it was 100%. Moreover, the growth in the experiment with MCF7 breast was 88.2%; with HCT-116 colon it was 96.5%; in the experiment with KM12 colon, 98.5%.
Consider `NC(=O)c1c(NC(=O)c2cccc(OC(F)(F)F)c2)sc2c1CCC(=O)C2`, for which the growth was 30% in the experiment on SR leukemia; 6.56% (active) in the experiment with RPMI-8226 leukemia; 53% with OVCAR-8 ovarian; 62.5% in the experiment with OVCAR-5 ovarian; 13.8% in the experiment with OVCAR-4 ovarian; 36.4% in the experiment with IGROV1 ovarian. In addition, the growth in the experiment on OVCAR-3 ovarian is 67.2%; in the experiment with HS 578T breast it was 40.4%; in the experiment with NCI/ADR-RES ovarian, 57.5%; with T-47D breast, 28.1%; in the experiment on BT-549 breast, 28.4%; with MDA-MB-435 melanoma, 64.7%. Besides, the growth in the experiment on SW-620 colon is 18.3%; in the experiment on MCF7 breast it was 27.4%; in the experiment on HCT-116 colon, 15.6%; in the experiment with HCC-2998 colon, 104%; in the experiment on KM12 colon, 31.4%.
Turning to `C#CCOc1ccc(C(Nc2cc(Cl)ccc2Cl)c2nnnn2C2CCCCC2)cc1` (stereo unspecified), the growth with SR leukemia is 87.6%; with RPMI-8226 leukemia, 81.1%; in the experiment with OVCAR-8 ovarian, 91.3%; in the experiment on OVCAR-5 ovarian it was 93.1%; in the experiment on OVCAR-4 ovarian, 93.3%; in the experiment on IGROV1 ovarian, 80.4%. Besides, the growth is 95.6% with OVCAR-3 ovarian; 87.4% with HS 578T breast; 80.2% in the experiment with NCI/ADR-RES ovarian; 93.6% in the experiment with BT-549 breast; 102% with MDA-MB-435 melanoma; 91.8% in the experiment on SW-620 colon. Also, the growth with MCF7 breast is 73.4%; with HCT-116 colon it was 56.3%; with HCC-2998 colon, 90.1%; in the experiment with KM12 colon, 92%.
Take `COc1ccc2c(c1)c(-c1nnc(N)nc1-c1cn(C)c3ccccc13)cn2C`: the growth in the experiment with SR leukemia is 84.7%; in the experiment on RPMI-8226 leukemia, 105%; in the experiment on OVCAR-8 ovarian, 103%; with OVCAR-5 ovarian, 86.5%; in the experiment on OVCAR-4 ovarian, 91.3%; with OVCAR-3 ovarian it was 96.8%. Moreover, the growth in the experiment on HS 578T breast was 91.2%; in the experiment with NCI/ADR-RES ovarian, 90.5%; with T-47D breast, 82.3%; in the experiment with BT-549 breast, 108%; in the experiment with MDA-MB-435 melanoma it was 91.6%; in the experiment on SW-620 colon, 94.6%. In addition, the growth in the experiment with MCF7 breast is 79.5%; with HCT-116 colon, 89.2%; in the experiment on HCC-2998 colon, 102%; with KM12 colon it was 94.6%.
As to `Cc1ccc(-c2cc3nc(C(Cl)Cl)nc(-c4ccccc4)n3n2)cc1`, the growth with SR leukemia is 85.3%; in the experiment with RPMI-8226 leukemia, 82.5%; with OVCAR-8 ovarian, 92.9%; in the experiment on OVCAR-5 ovarian, 103%; in the experiment with SK-OV-3 ovarian it was 97.9%; with IGROV1 ovarian, 94.3%. Besides, the growth was 109% in the experiment with HS 578T breast; 79.5% in the experiment on NCI/ADR-RES ovarian; 90.4% in the experiment with T-47D breast; 95.8% in the experiment on BT-549 breast; 91.5% with MDA-MB-435 melanoma; 79.5% in the experiment on SW-620 colon. For the same compound, the growth with MCF7 breast is 64.1%; with HCT-116 colon, 82.2%; with HCC-2998 colon, 65.3%; with KM12 colon, 65.8%.
`Cc1cc(NS(=O)(=O)c2ccc(-c3cnc(C4CC4)o3)cc2)ccc1I`: the growth with SR leukemia was 32.9%; in the experiment on OVCAR-8 ovarian it was 46.4%; in the experiment on OVCAR-5 ovarian, 54.6%; in the experiment on OVCAR-4 ovarian it was 59.9%; in the experiment on SK-OV-3 ovarian, 66.2%; with IGROV1 ovarian it was 36.7%. In addition, the growth with OVCAR-3 ovarian is 8.32% (active); with HS 578T breast it was 40%; in the experiment on NCI/ADR-RES ovarian, 14.3%; with T-47D breast it was 32.5%; with BT-549 breast, 36%; with MDA-MB-435 melanoma, 3.85% (active). Besides, the growth with SW-620 colon is 25.5%; in the experiment on MCF7 breast, 25.4%; with HCT-116 colon it was 28.3%; in the experiment on HCC-2998 colon, 63.8%; in the experiment on KM12 colon, 27.4%.
For `CCOC(=O)c1c(NC(=O)c2ccc(C(C)(C)C)cc2)sc2cc(OCCN3CCCCC3)ccc12`, the growth was 16.5% in the experiment on SR leukemia; 14.6% in the experiment with RPMI-8226 leukemia; 93.4% in the experiment with OVCAR-8 ovarian; 91.8% with OVCAR-5 ovarian; 106% with SK-OV-3 ovarian; 74.9% in the experiment with IGROV1 ovarian. The growth in the experiment with OVCAR-3 ovarian is 74.8%; in the experiment on HS 578T breast, 96.5%; in the experiment with NCI/ADR-RES ovarian, 88.3%; in the experiment on T-47D breast, 96.9%; in the experiment with BT-549 breast it was 93%; in the experiment on MDA-MB-435 melanoma, 91.8%. Besides, the growth was 22.2% in the experiment with SW-620 colon, 34.8% with MCF7 breast, 21.7% in the experiment on HCT-116 colon and 51.1% in the experiment on KM12 colon.
